Screening results deposited in PubChem by several laboratories.
Efflux pump mplx: blocks antifungal efflux pumps in multiplex yeast assay; S. cerevisiae Candida pump triplex, Nile Red efflux; inhibition, % at 10 µM; hit rate 0.44% among 330,000;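 active = plate passing quality check with inhibition over a set limit, or well fluorescence over plate mean plus 4 SD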;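 note: Nile Red retained in pooled yeast measured as flow cytometry median fluorescence; higher means more Nile Red kept so more efflux inhibition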
sPLA2-III inh: Inhibits HGIII-sPLA2 liposome hydrolysis, primary screen | inhibition, % at 12.2 µM | QFRET BODIPY PC-A2 liposome hydrolysis, fluorescence | hit rate 0.56% among 370,000 | Q9NZ20;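 active = inhibition above mean plus 3 SD of compounds lying within the high and low control bounds, cut at about 19% in these data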
Target sequence (Q9NZ20 whole entry, looked up): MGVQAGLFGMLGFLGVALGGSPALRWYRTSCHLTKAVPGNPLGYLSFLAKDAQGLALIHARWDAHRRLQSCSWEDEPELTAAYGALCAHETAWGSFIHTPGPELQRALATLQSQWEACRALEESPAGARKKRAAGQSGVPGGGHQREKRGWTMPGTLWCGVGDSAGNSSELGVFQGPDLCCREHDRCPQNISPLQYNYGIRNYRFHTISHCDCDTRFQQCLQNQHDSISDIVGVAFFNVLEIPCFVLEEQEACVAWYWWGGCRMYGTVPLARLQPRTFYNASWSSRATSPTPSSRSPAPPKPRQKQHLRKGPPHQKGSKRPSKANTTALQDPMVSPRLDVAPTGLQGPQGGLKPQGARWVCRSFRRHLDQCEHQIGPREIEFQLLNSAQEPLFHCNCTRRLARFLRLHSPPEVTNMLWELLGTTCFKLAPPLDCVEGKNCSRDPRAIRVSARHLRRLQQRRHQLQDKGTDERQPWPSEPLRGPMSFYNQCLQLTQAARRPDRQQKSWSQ
SKN-1 inh: blocks SKN-1 activity in C. elegans; C. elegans VP596 Pgst-4::GFP/RFP ratio, acrylamide-induced, 24 h; inhibition, % at 21.8 µM; hit rate 0.49% among 360,000;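 active = interference check ratio from 0.5 to 1.5 plus GFP to RFP signal ratio inhibition reaching or exceeding a fixed threshold, cut at about 30% in these data, passing the limit was not always enough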
Mot1-301 SUMO: inhibitors of SUMOylation pathway: yeast Mot1-301 growth rescue | growth rescue, % at 18.8 µM | hit rate 1% among 320,000 | S. cerevisiae Mot1-301 growth rescue, ATP luminescence, 38.5C; percent above DMSO median, 100 means doubled | AID 2716;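 active = every valid replicate shows activation above 250% relative to neutral control wells; inactive = the rest, any valid replicate at or below 250%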
Yeast cmpd fluor: compound fluorescence in yeast efflux pump counter-screen; shares compounds with Efflux pump mplx; S. cerevisiae AD/pABC3, flow cytometry; fluorescence ratio to DMSO, % at 10 µM; hit rate 4% among 1,700; AID 588517;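 active = fluorescence ratio to DMSO above its plate's cutoff, the plate mean ratio plus 5 SD, cut at about 210% in these data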;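 note: unstained yeast with no Nile Red so the signal is compound autofluorescence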
Mdr1 pump inh: inhibitors of Candida albicans Mdr1 efflux pump; inhibition, % at 10 µM; shares compounds with Efflux pump mplx; S. cerevisiae AD/CaMDR1, Nile Red efflux, flow cytometry; hit rate 1% among 1,700; in the data active = inhibition above about 26%;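 note: higher means more Nile Red retained so more efflux inhibition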
CaCdr2 efflux inh: Candida Cdr2 efflux pump inhibition; shares compounds with Efflux pump mplx; S. cerevisiae AD/CaCDR2, Nile Red retention, flow cytometry; Nile Red retention ratio vs DMSO, % at 10 µM; hit rate 4% among 1,700; AID 588520; in the data active = Nile Red retention ratio vs DMSO above about 190%;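 note: higher ratio means more blocking of Cdr2 efflux of the dye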
Cdr1 pump inh: Candida Cdr1 efflux pump inhibition; S. cerevisiae AD/CaCDR1, Nile Red efflux, flow cytometry; inhibition, % at 10 µM; AID 588522; shares compounds with Efflux pump mplx; hit rate 1% among 1,700;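 active = inhibition above the screen-wide mean plus twice its standard deviation, cut at about 32% in these data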
Hits are given with their value. An excerpt weighted towards active compounds, which were near 2.2% of everything screened.

How did CCC(=O)Nc1ccc2c(c1)C(=O)N(C)[C@@H]1CC[C@@H](CC(=O)OC)O[C@H]1CO2 do in these assays?
sPLA2-III inh: inactive

Results for Cc1cc(N/N=C/c2ccccc2[N+](=O)[O-])nc(-n2nc(C)cc2C)n1 ?
Efflux pump mplx: 0.8; sPLA2-III inh: inactive; SKN-1 inh: inactive; Mot1-301 SUMO: inactive; Yeast cmpd fluor: inactive; Mdr1 pump inh: inactive; CaCdr2 efflux inh: inactive; Cdr1 pump inh: inactive

Results for O=C(NCCN1C(=O)C2C3C=CC(C3)C2C1=O)c1cc(Cl)cc(Cl)c1 (configuration not stated) ?
sPLA2-III inh: inactive

How did NC(=O)C1CCN(c2nc(-c3ccccc3F)cs2)CC1 do in these assays?
Efflux pump mplx: 7.5; sPLA2-III inh: inactive; SKN-1 inh: inactive; Mot1-301 SUMO: inactive; Yeast cmpd fluor: inactive; Mdr1 pump inh: inactive; CaCdr2 efflux inh: inactive; Cdr1 pump inh: inactive

How did O=C1/C(=C/c2ccco2)Oc2c1ccc(O)c2CN1CCCCC1 do in these assays?
Efflux pump mplx: 3.1; sPLA2-III inh: inactive; SKN-1 inh: inactive; Mot1-301 SUMO: inactive; Yeast cmpd fluor: inactive; Mdr1 pump inh: inactive; CaCdr2 efflux inh: inactive; Cdr1 pump inh: inactive

What do the screens show for `COc1ccc(CCNC(=O)c2cn3ccc(C)cc3n2)cc1OC`?
Efflux pump mplx: inactive; sPLA2-III inh: inactive; SKN-1 inh: inactive; Mot1-301 SUMO: inactive

How did O=C(NCC1CCN(C(=O)C(=O)c2cccs2)CC1)c1ccncc1 do in these assays?
sPLA2-III inh: inactive

What do the screens show for `CCSc1cc(N2CCOCC2)nc(-c2ccc(Cl)cc2)n1`?
Efflux pump mplx: inactive; sPLA2-III inh: inactive; SKN-1 inh: inactive; Mot1-301 SUMO: inactive; Yeast cmpd fluor: inactive; Mdr1 pump inh: inactive; CaCdr2 efflux inh: inactive; Cdr1 pump inh: inactive

What do the screens show for `Cc1ccc(/C=C2\SC(=S)N(NS(=O)(=O)c3ccc(C)cc3)C2=O)cc1`?
Efflux pump mplx: inactive; sPLA2-III inh: inactive; SKN-1 inh: inactive; Mot1-301 SUMO: inactive

How did Nc1[nH]c(C(=O)c2ccccc2)c(-c2ccc3c(c2)OCO3)c1C(=O)NCCc1c[nH]c2ccccc12 do in these assays?
sPLA2-III inh: inactive

What do the screens show for `COCCN(C(=O)COC(=O)CCc1ccccc1)c1c(N)n(Cc2ccccc2)c(=O)[nH]c1=O`?
sPLA2-III inh: inactive; SKN-1 inh: inactive

How did CCCCCCCCCCCCCCCC[n+]1ccc(/C=N/O)cc1 do in these assays?
Efflux pump mplx: 2.0; sPLA2-III inh: inactive; SKN-1 inh: 43; Mot1-301 SUMO: inactive; Yeast cmpd fluor: inactive; Mdr1 pump inh: inactive; CaCdr2 efflux inh: inactive; Cdr1 pump inh: inactive

Results for Cc1cccc(CS(=O)(=O)Cc2ccc(C(=O)NCc3ccco3)o2)c1 ?
Efflux pump mplx: 13; sPLA2-III inh: inactive; SKN-1 inh: inactive; Mot1-301 SUMO: inactive; Yeast cmpd fluor: inactive; Mdr1 pump inh: inactive; CaCdr2 efflux inh: inactive; Cdr1 pump inh: inactive

What do the screens show for `COc1cc(OC)c(-c2noc(C(=O)OC(C)(C)C)c2C(=O)OC(C)(C)C)c(OC)c1`?
Efflux pump mplx: 1.2; sPLA2-III inh: inactive; SKN-1 inh: inactive; Mot1-301 SUMO: inactive; Yeast cmpd fluor: inactive; Mdr1 pump inh: inactive; CaCdr2 efflux inh: inactive; Cdr1 pump inh: inactive

Results for Cc1nn2c(-c3ccccc3)ccnc2c1-c1ccccc1 ?
Efflux pump mplx: inactive; sPLA2-III inh: inactive; SKN-1 inh: inactive; Mot1-301 SUMO: inactive

Results for Cc1cccc(C)c1OCc1cc(C(=O)N(Cc2c(C)nn(C)c2C)C2CC2)no1 ?
Efflux pump mplx: inactive; sPLA2-III inh: inactive; SKN-1 inh: inactive; Mot1-301 SUMO: inactive

Results for Cc1ccccc1S(=O)(=O)Cc1ccc(C(=O)NC2CCCCC2)o1 ?
Efflux pump mplx: inactive; sPLA2-III inh: inactive; SKN-1 inh: inactive; Mot1-301 SUMO: inactive

Results for O=C(NC(=S)N1CCCCC1)C12CC3CC(CC(C3)C1)C2 ?
Efflux pump mplx: inactive; sPLA2-III inh: inactive; SKN-1 inh: inactive; Mot1-301 SUMO: inactive

What do the screens show for `COc1ccc2sc(-c3ccccc3OC)c(-c3ccc(OCCN(C)C)cc3)c2c1`?
Efflux pump mplx: 196; sPLA2-III inh: inactive; SKN-1 inh: inactive; Yeast cmpd fluor: inactive; Mdr1 pump inh: inactive; CaCdr2 efflux inh: active; Cdr1 pump inh: inactive

How did CCOc1ccc2nc(NC(=O)CCn3cccc3)sc2c1 do in these assays?
Efflux pump mplx: 1.0; sPLA2-III inh: inactive; SKN-1 inh: inactive; Mot1-301 SUMO: inactive; Yeast cmpd fluor: inactive; Mdr1 pump inh: inactive; CaCdr2 efflux inh: inactive; Cdr1 pump inh: inactive

How did CC(C)Cc1cc(CNC(=O)C2CCC(=O)N(Cc3cccc(C(F)(F)F)c3)C2)on1 (configuration not stated) do in these assays?
Efflux pump mplx: 9.2; sPLA2-III inh: inactive; SKN-1 inh: inactive; Mot1-301 SUMO: inactive; Yeast cmpd fluor: inactive; Mdr1 pump inh: inactive; CaCdr2 efflux inh: inactive; Cdr1 pump inh: inactive

What do the screens show for `CC1(C(=O)NCC2CC2)CCN1C(=O)C1(c2ccc(Cl)cc2)CC1` (configuration not stated)?
sPLA2-III inh: inactive; SKN-1 inh: inactive

How did COCc1ccc(C(=O)NC2CC(C)(C)Cc3c2cnn3-c2ccc(OC)cc2)o1 (configuration not stated) do in these assays?
Efflux pump mplx: inactive; sPLA2-III inh: inactive; SKN-1 inh: inactive; Mot1-301 SUMO: inactive

How did CC(C)Cn1c(-c2csc(C(C)C)c2)n[nH]c1=S do in these assays?
Efflux pump mplx: inactive; sPLA2-III inh: inactive; SKN-1 inh: inactive; Mot1-301 SUMO: inactive

Results for O=C(COC(=O)CCC(=O)c1cccs1)Nc1ccc(S(=O)(=O)N2CCOCC2)cc1 ?
Efflux pump mplx: inactive; sPLA2-III inh: inactive; SKN-1 inh: inactive; Mot1-301 SUMO: inactive

How did Nc1ncc2c(n1)-c1cc(Cl)ccc1SC2 do in these assays?
Efflux pump mplx: 0.6; sPLA2-III inh: inactive; SKN-1 inh: inactive; Mot1-301 SUMO: inactive; Yeast cmpd fluor: inactive; Mdr1 pump inh: inactive; CaCdr2 efflux inh: inactive; Cdr1 pump inh: inactive

How did O=C(CSc1nc2ccc(Cl)cc2[nH]1)N1CCN(C(=O)c2ccco2)CC1 do in these assays?
Efflux pump mplx: 14; sPLA2-III inh: inactive; SKN-1 inh: inactive; Mot1-301 SUMO: inactive; Yeast cmpd fluor: inactive; Mdr1 pump inh: inactive; CaCdr2 efflux inh: inactive; Cdr1 pump inh: inactive
